“And” between values parts separate entries of the source, which are not always exact repeats. Equal values may be shown once. The whole screen tested about 16,000 compounds, of which about 5,800 (36%) were called active. Inconclusive results (about 23%) are left out. The list shows a part of the results. Values without a mark were called inactive. Calls follow the shape of the dose curve; as a rule, active = well fitted curve in the direction sought with a large enough effect; inconclusive = small, poorly fitted or top-dose-only effect, or effect the other way; inactive = no such curve, though single readings can be large or run the other way.
Target: Cytochrome P450 2C19 (Homo sapiens) (UniProt P33261)
Sequence (P33261 whole entry, looked up): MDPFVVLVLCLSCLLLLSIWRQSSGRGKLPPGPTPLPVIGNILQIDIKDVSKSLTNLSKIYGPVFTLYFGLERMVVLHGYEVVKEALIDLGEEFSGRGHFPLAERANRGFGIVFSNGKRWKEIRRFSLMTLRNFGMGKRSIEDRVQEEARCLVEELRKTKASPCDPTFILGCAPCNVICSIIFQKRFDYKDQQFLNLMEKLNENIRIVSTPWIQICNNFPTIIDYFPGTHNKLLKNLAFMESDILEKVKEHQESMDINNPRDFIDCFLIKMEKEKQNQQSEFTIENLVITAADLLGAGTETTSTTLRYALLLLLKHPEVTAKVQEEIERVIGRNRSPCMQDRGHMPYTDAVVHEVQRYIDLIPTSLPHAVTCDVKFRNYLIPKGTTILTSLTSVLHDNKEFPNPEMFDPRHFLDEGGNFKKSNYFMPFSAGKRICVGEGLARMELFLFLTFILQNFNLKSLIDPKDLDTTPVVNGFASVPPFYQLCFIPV
Assay: Cytochrome panel assay with activity outcomes
Conditions: recombinant CYP, pro-luciferin dealkylation, luminescence, p450-cyp2c19; series mostly up to 57.1 µM
% is scaled to controls: 0 for no effect and ±100 for the full control effect.

Structure (SMILES)	AC50	activity, negative = inhibition
Cc1nccn1C[C@@H]1CCc2c(c3ccccc3n2C)C1=O	inactive	
COCCNc1ncnc2ccc(-c3ccc(C(=O)N(C)C)cc3)cc12	inactive	
O=C(Cn1c(=O)n(Cc2ccco2)c(=O)c2c3c(sc21)CCCCC3)c1ccccc1	7.08 µM (active)	
Cn1c(=S)c2[nH]c(SCc3cccnc3)nc2n(C)c1=O		23.1% [at 11.4 µM]
CC(C)[C@H](NC(=O)OC(C)(C)C)[C@@H](O)CC(=O)C(C)(C)C		-18.4% [at 11.4 µM]
Nc1cc(Cl)ccc1Oc1ccccc1	3.98 µM (active)	
Cc1ccc(-c2ccc(=O)n(CC(=O)NCc3ccco3)n2)cc1	7.94 µM (active)	
Clc1ccc(/C=N/Nc2nnc(-c3ncc[nH]3)c3ccccc23)cc1	11.2 µM (active)	
CC(O)CN(CCC(N)=O)CCC(N)=O (stereo not given)	inactive	
CC(Oc1ccc(Cl)cc1)c1ccnn1S(=O)(=O)c1ccccc1 (stereo not given)	0.501 µM (active)	
CC1CCN(CCOc2cc(Cl)ccc2Cl)CC1	7.08 µM (active)	
COC(=O)COc1ccsc1C(=O)OC	inactive	
COc1ccc(-n2cnnc2)cc1	inactive	
O=C(NC(=S)Nc1nc(-c2ccc(Br)cc2)cs1)c1cccnc1	10 µM (active)	
CC(C)NC[C@@H](O)COc1ccc(COCCOC(C)C)cc1	inactive	
NC/C=C\C(=O)O	inactive	
CC(C)CN1CC[C@@]2(CCCN(S(=O)(=O)c3ccccc3)C2)C1	inactive	
COc1cc(Cn2cnnn2)ccc1O	inactive	
COc1cc(NC(=S)NC(=O)c2c(OC)cccc2OC)ccc1NC(=O)c1cccs1	2 µM (active)	
C/C(=N\NC(=O)c1[nH]c2c([N+](=O)[O-])cc(C)cc2c1-c1ccccc1)c1cccnc1	4.47 µM (active)	
Cn1c(C(=O)O)c(CC(=O)NCc2cccnc2)c2ccccc21	inactive	
Cc1ccc(S(=O)(=O)N2CCC(C(=O)NCCCOC(C)C)CC2)cc1	inactive	
C[C@@]1(CCOCc2ccccc2)NC(=O)NC1=O		0.432% [at 11.4 µM]
NCc1ccc(S(N)(=O)=O)cc1	inactive	
CO[C@H]1COC(=O)C/C=C\[C@H](C)[C@@H](NS(=O)(=O)c2ccc(C)cc2)COC(=O)C/C=C\[C@@H]1C		1.28% [at 11.4 µM] and 16.7% [at 11.4 µM]
